Source: PubChem
hNpr1 antagonist – Natriuretic polypeptide receptor (hNpr1) antagonism - Primary qHTS; Atrial natriuretic peptide receptor 1 (Homo sapiens), P16066; HEK293 hNpr1 GloSensor cGMP, ANP-stimulated luminescence; 76,000 tested, 1.6% active; Potency, µM (series often up to 46.3 µM), inactives show at the top dose activity change, negative = inhibition, actives largely listed as inhibitors; AID 1347048, 2019; calls by dose curve; further: nearly all actives have a fitted effect of over 60% in size
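Compound pre-incubated 30 min at room temperature on GloSensor-loaded HEK293 cells stably carrying hNpr1 and the pGS-40F cGMP biosensor. Stimulation uses hNppA at 0.1 nM final; luminescence is taken at baseline and 20 min post-agonist.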
Luciferase inh – Firefly luciferase inhibition profiling of diverse chemical library using quantitative high-throughput screening; Luciferin 4-monooxygenase (Photinus pyralis), P08659; purified P. pyralis luciferase, luminescence, biochemical; Potency, µM (doses to about 115 µM), usual class: inhibitors; 76,000 tested, 2.5% active; further: nearly all actives have a fitted effect of over 65% in size
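FLuc 10nM, D-luciferin 10uM, ATP 10uM, Mg acetate 10mM, Tris acetate pH 7.5, Tween/BSA; cpd qHTS; enzyme added last; CCD luminescence.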
3T3 cytotox – Cytotoxic Profiling in NIH 3T3 Cell Line of Diverse Libraries Using Quantitative High-Throughput Screening | NIH 3T3 viability, CellTiter-Glo ATP luminescence, 48-72 h | Potency, µM (top dose mostly 96.7 µM), for the others: top-dose activity change, negative = cytotoxicity, hits mostly inhibitors | 94,000 tested, 4.3% active | AID 1345082, 2018; further: nearly all actives have a fitted effect of over 55% in size
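Cells were seeded at 400 per well, treated with pin-transferred compound, and kept 48 or 72 hr at 37 °C before CellTiter-Glo addition and luminescence imaging of cellular ATP.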
HEK293 tox – Cytotoxic Profiling in HEK 293 Cell Line of Diverse Libraries Using Quantitative High-Throughput Screening | AID 1345083, 2018 | 94,000 tested, 6.6% active | Potency, µM (doses to about 115 µM), for inactives: top-dose activity change, negative = cytotoxicity, usual class: inhibitors | HEK 293 viability, ATP luminescence (CellTiter-Glo), 48-72 h; further: nearly all actives have a fitted effect of over 60% in size
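Luminescence from cellular ATP, measured with CellTiter-Glo, indicates HEK 293 viability. Cells plated at 250 cells/well are treated with compound for 48 or 72 hr at 37 degree Celsius before reagent addition.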
GPT2 inh – Primary qHTS assay for inhibitors of Glutamate pyruvate transaminase 2 (GPT2); Alanine aminotransferase 2 (Homo sapiens), Q8TD30; Recombinant GPT2, coupled pyruvate oxidase/HRP Amplex Red fluorescence; Potency, µM (titrated, usually from 57.7 µM), for the others: at the top dose activity change, negative = inhibition, hits mostly inhibitors; 100,000 tested, 0.25% active; further: nearly all actives have a fitted effect of over 60% in size
Target sequence (Q8TD30 whole entry, looked up): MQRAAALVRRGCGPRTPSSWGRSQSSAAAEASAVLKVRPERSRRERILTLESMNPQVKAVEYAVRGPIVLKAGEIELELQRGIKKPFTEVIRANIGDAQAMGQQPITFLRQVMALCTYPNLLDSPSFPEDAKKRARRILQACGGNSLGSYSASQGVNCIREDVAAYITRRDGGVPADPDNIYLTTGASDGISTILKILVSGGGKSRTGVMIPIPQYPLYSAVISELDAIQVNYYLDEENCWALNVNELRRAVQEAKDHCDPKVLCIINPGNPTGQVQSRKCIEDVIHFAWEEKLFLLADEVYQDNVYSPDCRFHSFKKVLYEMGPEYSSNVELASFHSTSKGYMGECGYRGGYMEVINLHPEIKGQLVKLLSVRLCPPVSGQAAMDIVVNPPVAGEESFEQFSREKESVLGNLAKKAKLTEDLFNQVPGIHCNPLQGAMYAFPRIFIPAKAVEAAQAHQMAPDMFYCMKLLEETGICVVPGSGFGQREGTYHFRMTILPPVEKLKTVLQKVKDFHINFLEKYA
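Fluorescence read-out: pyruvate from GPT2 turnover coupled to pyruvate oxidase, HRP and Amplex Red (0.2mM ThPP, 0.2U/mL PO and HRP, 50uM Amplex final). Substrates 250uM a-KG, 2mM L-alanine; enzyme 10ng/uL; 30 min RT.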
* = called active by the depositor; i = inactive; ? = inconclusive; · = no result shown; [ ] = remark or other dose. An excerpt weighted towards active compounds, which were near 10% of everything screened. Unless noted, the call rests on the fitted dose curve; in most records, active means well fitted curve in the direction sought with a large enough effect; inconclusive means small, poorly fitted or top-dose-only effect, or another doubt; inactive means no such curve, though single readings can be large; an effect the other way counts as inactive or inconclusive. On the % scale 0 is the no-effect control and ±100 the full control effect; potency means the concentration at half of the fitted maximal effect.

SMILES | hNpr1 antagonist | Luciferase inh | 3T3 cytotox | HEK293 tox | GPT2 inh
Cc1nc(CN2C(=O)OC3(CCN(C(=O)c4ccnn4C)CC3)C2(C)c2ccccc2)cs1 (centres undefined) | 0% | i | 32µM* | 2% | 1%
O=C(NC1CN(c2ccnc3ccnn23)C1)c1ccccc1F | · | · | ? | -24% | i
COc1ccc(-c2nc3cc(C)ccc3cc2CN2CCCC(OC)C2)cc1 (centres undefined) | 5% | i | ? | ? | -29%
CN1c2cc(C(=O)Nc3ccc4c(c3)CCC4)ccc2C(=O)N2CCCCC21 (centres undefined) | -7% | 28µM* | ? | ? | i
COc1ccccc1CNC[C@H]1O[C@H](Cc2cc(-c3ccccc3)on2)CC[C@@H]1O | -13%[70.6 µM] | i | 89µM* | ? | -9%[88.5 µM]
COCCNC(=O)c1nc2c(o1)CCN(Cc1cccc(F)c1F)CC2 | 0%[70.6 µM] | i | ? | -45%[172 µM] | -21%[88.5 µM]
CCOCC1(C)COc2ccc(C(=O)NCc3cc(OC)cc(OC)c3)cc2N1 (centres undefined) | -22%[70.6 µM] | i | -9%[138 µM] | ? | -22%[88.5 µM]
Cc1cc(C)c(CNC(=O)c2nc(-c3ccc(CO)cc3)cc3c2ccn3C(C)C)c(=O)[nH]1 | 4% | i | ? | 79µM* | -7%
COc1ccc(CC(=O)N2CCN(c3nccc(Nc4ccc(OC)cc4)n3)CC2)cc1 | · | · | -20% | ? | -6%
CC(C)Cn1c(=O)c(C(=O)N2CCN(C(=O)NC3CCCC3)CC2)nc2cccnc21 | · | · | -25% | i | -5%
Cn1ncc2c(C(=O)Nc3cccnc3)cc(-c3ccccc3C(F)(F)F)nc21 | · | · | i | i | ·
CCCn1cc(-c2ccncc2)cc1C(=O)N1CCN(c2ccccc2F)CC1 | -20% | i | ? | 45µM* | i
C[S+](=O)([O-])NCCn1ccc2cc(OC3CCN(C(=O)C4CCCC4)CC3)cnc21 | -27%[70.6 µM] | i | 100µM* | ? | 5%[88.5 µM]
CC1(C(=O)N2CCC(c3ccccc3)CC2)CCc2cnc(Nc3ccncc3)nc21 (centres undefined) | ? | i | ? | 71µM* | -18%[88.5 µM]
CCn1cc(S(=O)(=O)N2CCCC2Cc2noc(-c3ccccc3)n2)cn1 (centres undefined) | · | · | ? | 45µM* | i
CCN(CC)C(=O)c1coc(COc2ccc3c(c2)C(c2ccc(C)cc2)N(C(=O)C2CC2)CC3)n1 (centres undefined) | -25% | i | ? | 10µM* | -8%
O=S(=O)(Cc1ccccc1)N1CCC(Oc2ccc(-c3noc(C4CC4)n3)cc2)C1 (centres undefined) | ? | i | ? | 40µM* | i
Cc1ccc(C(=O)N2CCCN(c3cc(-c4ccccc4)[nH]n3)CC2)cc1 | -9% | i | -30% | ? | -23%
O=C(Cc1ccccc1F)N1CCCC(Cc2nncn2Cc2ccccc2)C1 (centres undefined) | · | · | -21% | -7% | i
COc1nc2c(cc1CNC(=O)C(C)(C)OC)C(=O)N(CCc1ccccn1)C2 | 3% | i | -4% | 1% | -13%[11.5 µM]
CC(C)(C)c1ccc(C(=O)N2C[C@@H](CO)[C@H](c3ccncc3)C2)cc1 | 0% | i | -8% | -5% | -9%
O=c1c2c(n(Cc3cccnc3)n1CCc1ccccc1)CN(Cc1cccc(O)c1)CC2 | -1% | i | ? | -6% | 2%
O=C1CC(c2ccccc2)N(C(=O)CNC(=O)c2ccc3[nH]ccc3c2)CCCCCN1 (centres undefined) | 5% | i | i | ? | -6%
Cc1ccc(OCC(=O)N2CCOc3ccc(CN4CCc5ccccc5C4)cc3C2)cc1 | -24% | i | 40µM* | ? | -10%
CC1(c2ccccc2)N(Cc2ccccc2F)C(=O)OC12CCN(c1cccnc1)CC2 (centres undefined) | -16%[70.6 µM] | i | 89µM* | 89µM* | -9%[88.5 µM]
COc1ccc(CCNC(=O)C2CCN(c3ccnc4ccnn34)CC2)cc1 | · | · | ? | ? | i
COCCOc1cnc2ccn([C@H](C)c3nnc4c(F)cc(-c5cnn(C)c5)cn34)c(=O)c2c1 | · | · | · | · | i
COc1ccc2nc(C[C@@H]3C[C@@H](C(C)C)[C@H](CNCc4ccccc4)C=C3C)[nH]c2c1 | -18%[70.6 µM] | i | 50µM* | 45µM* | i
COC(=O)c1cccc(NC(=S)N[C@@H]2C=C[C@@H](c3c(C)nn(-c4ccc(C(C)C)cc4)c3C)C2)c1 | ? | 13µM* | ? | ? | -16%
Cc1ccc(OCc2nc(C3CN(C(=O)c4cc(C)nn4C)C3)no2)cc1 | ? | 40µM* | -24% | 45µM* | i
